Laboratory results: PubChem BioAssay (NCATS)
Several values for one entry are separate records, joined by “and”; a condition that tells them apart may be missing. Equal entries are not always repeated. Records with an inconclusive call do not appear. For some of these results: Entries with a potency or affinity are not part of this list. Activity calls are given as the source filed them. Unless noted, the rule behind the calls is not given here.

How the values were obtained:
[1] = Ebola virus entry assay, green fluorescence channel
[2] = Ebola virus entry assay, blue channel fluorescence
[3] = Ebola virus entry assay, green channel fluorescence
[4] = Ebola virus entry assay, reporter ratio channel; AC50: Channel type: primary unless noted; outcome: Channel type: primary unless noted
[5] = Ebola virus entry assay, blue channel (ratio component)
[6] = Ebola virus entry assay, ratio channel
[7] = qHTS Assay for Identifying Gametocytocidal Compounds (AID 743244; active = well fitted curve in the direction sought with a large enough effect; an effect the other way counts as inactive or inconclusive;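 note: % is set by controls: 0 for no effect and ±100 for the full control effect; actives lower the fluorescent signal which means gametocytes are killed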); details: P. falciparum 3D7 stage III-V gametocytes, alamarBlue, 72 h; max response: stronger effect = lower value
Method in brief: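 P. falciparum 3D7 stage III–V gametocytes (20,000 cells/well) were exposed to compounds for 72 h at 37 °C, 5% CO2. AlamarBlue was then added for 24 h; decreased resorufin fluorescence (Ex 525/Em 598 nm) indicated loss of viability.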

[8] = qHTS assay for cell viability of HEK293 cells (AID 743288; active = well fitted curve in the direction sought with a large enough effect; an effect the other way counts as inactive or inconclusive; note: % is set by controls: 0 for no effect and ±100 for the full control effect; nearly all actives have a fitted effect of over 50% in size); details: ATP luminescence (CellTiter-Glo), 18 h, stronger effect = lower value
Method in brief: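 Parental HEK293 cells, 2,000 per well, preincubated at least 5 h at 37 C, then exposed to compounds in DMSO for 18 h at 37 C. Viability by CellTiter-Glo ATP luminescence after 30 min at room temperature.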

[9] = qHTS profiling of the MIPE4 collection as inhibitors of Plasmodium falciparum (3D7) proliferation (AID 743344);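 note: scaled between DMSO vehicle wells and 0.29 µM artemisinin as full inhibition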; details: P. falciparum 3D7 in erythrocytes, SYBR Green DNA fluorescence, 72 h; at 28.5 µM (top of the series) unless noted
Method in brief: (§1)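 Erythrocytes infected with P. falciparum (0.3% parasitemia, 2.5% hematocrit) incubated with compounds 72 h at 37 C, 5% CO2. Lysis with saponin/Triton buffer containing SYBR Green I, overnight at room temperature in the dark; DNA fluorescence (485/535 nm) normalised to 0.29 uM artemisinin and DMSO.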

[10] = qHTS profiling of the MIPE4 collection as inhibitors of Plasmodium falciparum (HB3) proliferation (AID 743347);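 note: plate controls were DMSO vehicle wells for no effect and artemisinin wells for full effect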; details: P. falciparum HB3 in erythrocytes, SYBR Green DNA, 72 h; at 28.5 µM (top of the series) unless noted
Method in brief: as §1
Throughout, for efficacy: 0% is about no effect.

SMILES: COc1cc(C)nc(-n2nc(C)cc2OC)n1
- efficacy [1]: -14.1% (inactive)
- outcome [2]: inactive
- outcome [3]: inactive
- outcome [4]: inactive
- outcome [5]: inactive

SMILES: O=C(O)CCCCCCCC(=O)O
- efficacy [1]: 17.2% (inactive)
- outcome [2]: inactive
- outcome [3]: inactive
- outcome [4]: inactive
- outcome [5]: inactive

SMILES: COc1ccc(NS(=O)(=O)c2ccc(N)cc2)nn1
- efficacy [1]: 8.59% (inactive)
- outcome [2]: inactive
- outcome [3]: inactive
- outcome [4]: inactive
- outcome [5]: inactive

SMILES: Cc1cccc(C(=O)O)c1O
- efficacy [1]: 15.1% (inactive)
- outcome [2]: inactive
- outcome [3]: inactive
- outcome [4]: inactive
- outcome [5]: inactive

SMILES: Cc1nc2c([nH]1)c(=O)n(C)c(=O)n2Cc1ccco1
- efficacy [1]: 40.2% (inactive)
- outcome [2]: inactive
- outcome [3]: inactive
- outcome [4]: inactive
- outcome [5]: inactive

SMILES: FC(F)(F)c1ccccc1-n1ccnc1
- efficacy [1]: 12.1% (inactive)
- outcome [2]: inactive
- outcome [3]: inactive
- outcome [4]: inactive
- outcome [5]: inactive

SMILES: CC(=O)OCC1=C(C(=O)O)N2C(=O)[C@@H](NC(=O)Cc3cccs3)[C@H]2SC1
- efficacy [1]: -9.53% (inactive)
- outcome [2]: inactive
- outcome [3]: inactive
- outcome [4]: inactive
- outcome [5]: inactive

SMILES: O=C(O)c1[nH]n(-c2ccc(S(=O)(=O)O)cc2)c(=O)c1N=Nc1ccc(S(=O)(=O)O)cc1
- efficacy [1]: 23% (inactive)
- outcome [2]: inactive
- outcome [3]: inactive
- outcome [4]: inactive
- outcome [5]: inactive

SMILES: CCCCCC[C@@H](CCC)C(=O)O
- efficacy [1]: 13.6% (inactive)
- outcome [2]: inactive
- outcome [3]: inactive
- outcome [4]: inactive
- outcome [5]: inactive

SMILES: O=C(OOC(=O)c1ccccc1)c1ccccc1
- efficacy [1]: -19.5% (inactive)
- outcome [2]: inactive
- outcome [3]: inactive
- outcome [4]: inactive
- outcome [5]: inactive

SMILES: COc1ccc2cc1Oc1cc3c(cc1OC)CC[N+](C)(C)[C@H]3Cc1ccc(cc1)Oc1c(OC)c(OC)cc3c1[C@@H](C2)[N+](C)(C)CC3
- efficacy [1]: -25.2% (inactive)
- outcome [2]: inactive
- outcome [3]: inactive
- outcome [4]: inactive
- outcome [5]: inactive

SMILES: COC(=O)c1cc(Cl)c(NC(C)=O)cc1OC
- efficacy [1]: -16.3% (inactive)
- outcome [2]: inactive
- outcome [3]: inactive
- outcome [4]: inactive
- outcome [5]: inactive

SMILES: CN(C)CCN1CCN(c2cccc(Cl)c2)C1=O
- efficacy [1]: -56.2% (inactive)
- outcome [2]: inactive
- outcome [3]: inactive
- outcome [4]: inactive
- outcome [5]: inactive

SMILES: O=C(O)Cc1ccc(OCCNC[C@H](O)c2ccccc2)cc1
- efficacy [1]: -33.3% (inactive)
- outcome [2]: inactive
- outcome [3]: inactive
- outcome [4]: inactive
- outcome [5]: inactive

SMILES: CC(=O)NO
- efficacy [1]: -14.2% (inactive)
- outcome [2]: inactive
- outcome [3]: inactive
- outcome [4]: inactive
- outcome [5]: inactive

SMILES: CN1CC[C@]23c4c5ccc(O)c4O[C@H]2[C@@H](O)C=C[C@H]3[C@H]1C5
- efficacy [1]: 19.5% (inactive)
- outcome [6]: inactive
- outcome [3]: inactive
- AC50 [4]: 35.5 µM (active)

SMILES: COP(=S)(OC)Oc1cc(Cl)c(Cl)cc1Cl
- max response [7]: -2.95% (inactive) and 7.49% (inactive)
- max response [8]: -11.5% (inactive)
- efficacy [1]: -14% (inactive)
- outcome [2]: inactive
- outcome [3]: inactive
- outcome [4]: inactive
- outcome [5]: inactive

SMILES: COC(=O)N/N=C/c1c[n+]([O-])c2ccccc2[n+]1[O-]
- efficacy [1]: 35% (inactive)
- outcome [2]: inactive
- outcome [4]: inactive
- outcome [5]: inactive

SMILES: COc1cccc([C@@]2(O)CCCC[C@@H]2CN(C)C)c1
- max response [7]: 5.95% (inactive)
- efficacy [1]: -12.5% (inactive)
- outcome [2]: inactive
- outcome [3]: inactive
- outcome [4]: inactive
- outcome [5]: inactive

SMILES: O=C(Nc1ccc(Br)cc1)c1cc(Br)cc(Br)c1O
- max response [7]: 3.6% (inactive)
- efficacy [1]: -20.2% (inactive)
- outcome [2]: inactive
- outcome [3]: inactive
- outcome [4]: inactive
- outcome [5]: inactive

SMILES: CC(CN(C)C)C(C)(O)Cc1ccc(Cl)cc1 (stereo unspecified)
- efficacy [1]: 33.9% (inactive)
- outcome [6]: inactive
- outcome [3]: inactive
- AC50 [4]: 28.2 µM (active)

SMILES: CC[N+](CC)(CC)CCOc1cccc(OCC[N+](CC)(CC)CC)c1OCC[N+](CC)(CC)CC
- parasite growth, % of DMSO control [9]: 86%
- growth, % of control [10]: 111%
- efficacy [1]: 15.9% (inactive)
- outcome [2]: inactive
- outcome [3]: inactive
- outcome [4]: inactive
- outcome [5]: inactive

SMILES: O=C(N/N=C/c1ccccc1O)c1ccncc1
- efficacy [1]: 66.8% (inactive)
- outcome [2]: inactive
- outcome [4]: inactive
- outcome [5]: inactive

SMILES: CN1C(C(=O)Nc2ccccn2)=C(O)c2sccc2S1(=O)=O
- efficacy [1]: -30.7% (inactive)
- outcome [2]: inactive
- outcome [4]: inactive
- outcome [5]: inactive

SMILES: C[C@]12CCC(=O)C=C1CC[C@@H]1[C@@H]2CC[C@@]2(C)[C@H]1CC[C@]2(C)O
- max response [7]: -12% (inactive) and -18.1% (inactive)
- max response [8]: -18% (inactive)
- efficacy [1]: -23% (inactive)
- outcome [2]: inactive
- outcome [3]: inactive
- outcome [4]: inactive
- outcome [5]: inactive

SMILES: CC(C)NCC(O)c1cc(O)cc(O)c1 (stereo unspecified)
- efficacy [1]: 56.8% (inactive)
- outcome [2]: inactive
- outcome [4]: inactive
- outcome [5]: inactive

SMILES: COc1cc(CCN)cc(OC)c1OC
- max response [7]: 17.2% (inactive)
- efficacy [1]: 10.5% (inactive)
- outcome [2]: inactive
- outcome [3]: inactive
- outcome [4]: inactive
- outcome [5]: inactive

SMILES: Cc1cccc(C)c1OCC(=O)N[C@@H](Cc1ccccc1)[C@@H](O)C[C@H](Cc1ccccc1)NC(=O)[C@H](C(C)C)N1CCCNC1=O
- efficacy [1]: 20.6% (inactive)
- outcome [6]: inactive
- outcome [3]: inactive
- AC50 [4]: 39.8 µM (active)

SMILES: O=C1OC2(c3ccccc31)c1cc(Br)c(O)c(Br)c1Oc1c2cc(Br)c(O)c1Br
- efficacy [1]: 23.8% (inactive)
- outcome [6]: inactive
- outcome [3]: inactive
- outcome [4]: inactive
- outcome [5]: inactive

SMILES: CCOc1ccccc1OCC1CNCCO1 (stereo unspecified)
- efficacy [1]: 47.7% (inactive)
- outcome [2]: inactive
- outcome [4]: inactive
- outcome [5]: inactive
